Measurements as given in PubChem BioAssay (NCATS).
A number with no mark means an inactive call. For part of these data: Potency and affinity values are given separately. The source made the active and inactive calls. No rule for the calls is given here.

Conditions: Ebola virus entry assay, green fluorescence channel
For efficacy in this document: 0% is about no effect.

**Q.** For `CN(C)C/C=C(/c1ccc(Br)cc1)c1cccnc1`, which efficacy is on record?
**A.** The efficacy was 51.4%.

**Q.** Which efficacy does the source give for `CC(=O)SC[C@@H](Cc1ccccc1)C(=O)NCC(=O)OCc1ccccc1` here?
**A.** Its efficacy is 58%.

**Q.** For `CCCCN(CCCC)CCC(O)c1cc2c(Cl)cc(Cl)cc2c2cc(C(F)(F)F)ccc12` (stereo not given), which efficacy is on record?
**A.** The efficacy was 131%.

**Q.** For `Cc1cc(O)c(C(C)C)cc1Cl`, which efficacy is on record?
**A.** The efficacy was -25.5%.

**Q.** For `CCCCCCCCCCCCCCCC[N+](C)(C)CCN(Cc1ccc(OC)cc1)c1ncccn1`, which efficacy is on record?
**A.** The efficacy was -93.3%.

**Q.** With `CN(C(=O)CN(CCO)CC(=O)N(C)C(C)(C)Cc1ccccc1)C(C)(C)Cc1ccccc1` as the compound, how does the efficacy read?
**A.** The efficacy was 43.4%.

**Q.** Which efficacy does the source give for `CCCC(C(=O)OCCN(CC)CC)(c1ccccc1)c1ccccc1` here?
**A.** The efficacy was -182%.

**Q.** Which efficacy does the source give for `CCN(CC)CCOC(=O)C(c1ccccc1)C1CCCCC1` (stereo not given) here?
**A.** The efficacy was -237%.

**Q.** For `O=C1NCCN1CCN1CCC(c2cn(-c3ccc(F)cc3)c3ccc(Cl)cc23)CC1`, which efficacy is on record?
**A.** Its efficacy is -279%.

**Q.** With `CCCCCCCCCCCCCCCCCCNC(=O)OC1CCN(C(=O)OC[C@H](COC(=O)N(Cc2cccc[n+]2CC)C(=O)c2ccccc2OC)OC)CC1` as the compound, how does the efficacy read?
**A.** The efficacy was -117%.

**Q.** With `C[C@H]1[C@H]2CC[C@H]3[C@@H]4CC=C5C[C@@H](N(C)C)CC[C@]5(C)[C@H]4CC[C@]23CN1C` as the compound, how does the efficacy read?
**A.** The efficacy was 108%.

**Q.** With `CC(C)COCC(CN(Cc1ccccc1)c1ccccc1)N1CCCC1` (stereo not given) as the compound, how does the efficacy read?
**A.** Its efficacy is -190%.

**Q.** With `Cc1cc(C2CCCCC2)n(O)c(=O)c1` as the compound, how does the efficacy read?
**A.** The efficacy was 53.2%.

**Q.** With `O=C(CCN1CCN2CCCC2C1)N1c2ccccc2Sc2ccc(Cl)cc21` (stereo not given) as the compound, how does the efficacy read?
**A.** Its efficacy is 163%.

**Q.** Which efficacy does the source give for `CN(C)c1ccc(C(=C2C=CC(=[N+](C)C)C=C2)c2ccc(N(C)C)cc2)cc1` here?
**A.** Its efficacy is -158%.

**Q.** For `OCc1cc(C(O)CNCCCCCCOCCCCc2ccccc2)ccc1O` (stereo not given), which efficacy is on record?
**A.** The efficacy was 98.5%.

**Q.** For `CC(=O)c1ccc2c(c1)N(CCCN1CCC(CCO)CC1)c1ccccc1S2`, which efficacy is on record?
**A.** The efficacy was 62.5%.

**Q.** For `CCc1cccc(N(C)C(N)=Nc2cccc3ccccc23)c1`, which efficacy is on record?
**A.** Its efficacy is 108%.

**Q.** With `Nc1ccc2cc3ccc(N)cc3nc2c1` as the compound, how does the efficacy read?
**A.** The efficacy was 154%.

**Q.** For `CN(C)[C@@H]1C(=O)C(C(=O)NCN2CCCC2)=C(O)[C@@]2(O)C(=O)C3=C(O)c4c(O)cccc4[C@@](C)(O)C3C[C@@H]12` (stereo not given in full), which efficacy is on record?
**A.** The efficacy was 145%.

**Q.** With `CC(C)(C)c1ccc(C(O)CCCN2CCC(C(O)(c3ccccc3)c3ccccc3)CC2)cc1` (stereo not given) as the compound, how does the efficacy read?
**A.** The efficacy was 59%.

**Q.** Which efficacy does the source give for `CN(C)CCOc1ccccc1Cc1ccccc1` here?
**A.** The efficacy was 74.8%.

Conditions: Ebola virus entry assay, blue channel fluorescence

**Q.** With `CCCCN1CCCC1C(=O)Nc1c(C)cc(C)cc1C` (stereo not given) as the compound, how does the outcome read?
**A.** The outcome was “inactive”.

**Q.** For `COc1cc(C(=O)OCCCN2CCCN(CCCOC(=O)c3cc(OC)c(OC)c(OC)c3)CC2)cc(OC)c1OC`, which AC50 is on record?
**A.** The AC50 was 17.8 µM (active).

**Q.** With `CCOc1ccccc1O[C@H](c1ccccc1)[C@H]1CNCCO1` as the compound, how does the AC50 read?
**A.** Its AC50 is 14.1 µM (active).

**Q.** Which AC50 does the source give for `CN1CCCC(n2nc(Cc3ccc(Cl)cc3)c3ccccc3c2=O)CC1` (stereo not given) here?
**A.** The AC50 was 3.16 µM (active).

**Q.** With `C[C@@H]1CN(CCCn2c3ccccc3c3ccccc32)C[C@H](C)N1` as the compound, how does the AC50 read?
**A.** The AC50 was 3.16 µM (active).

**Q.** Which AC50 does the source give for `CCC(C(=O)OCCOCCN(CC)CC)c1ccccc1` (stereo not given) here?
**A.** Its AC50 is 28.2 µM (active).

**Q.** With `Nc1c2c(nc3c1CCC3)CCCC2` as the compound, how does the AC50 read?
**A.** The AC50 was 28.2 µM (active).

**Q.** Which AC50 does the source give for `O=C1NCN(c2ccccc2)C12CCN(CCCC(c1ccc(F)cc1)c1ccc(F)cc1)CC2` here?
**A.** Its AC50 is 1.41 µM (active).

**Q.** Which AC50 does the source give for `CCN1C(=O)c2ccccc2C1Nc1ccc(OCCN2CCCCC2)cc1` (stereo not given) here?
**A.** Its AC50 is 12.6 µM (active).

**Q.** With `CSc1ccc2c(c1)C(N1CCN(C)CC1)Cc1ccccc1S2` (stereo not given) as the compound, how does the AC50 read?
**A.** Its AC50 is 3.55 µM (active).

**Q.** With `CC(C)(C)c1ccc(C(=O)CCCN2CCC(OC(c3ccccc3)c3ccccc3)CC2)cc1` as the compound, how does the AC50 read?
**A.** Its AC50 is 7.94 µM (active).

**Q.** For `CC(C)C[C@@H]1[C@H](c2ccccc2)OC(=O)N1CCCN1CCCCCC1`, which AC50 is on record?
**A.** Its AC50 is 12.6 µM (active).

**Q.** Which outcome does the source give for `COc1ccc2c(c1)c(CC(=O)O)c(C)n2C(=O)c1ccc(Cl)cc1` here?
**A.** The outcome was “inactive”.

**Q.** For `CN1CCCCC1CCN1c2ccccc2Sc2ccc(S(C)=O)cc21` (stereo not given), which AC50 is on record?
**A.** Its AC50 is 7.08 µM (active).

**Q.** With `Cc1cc(C(C)(C)C)c(O)c(C)c1CC1=NCCN1` as the compound, how does the AC50 read?
**A.** Its AC50 is 39.8 µM (active).

**Q.** With `C[C@@H](C1=C(CCN(C)C)Cc2ccccc21)c1ccccn1` as the compound, how does the AC50 read?
**A.** Its AC50 is 12.6 µM (active).

**Q.** For `CN(C)C/C=C(/c1ccc(Br)cc1)c1cccnc1`, which AC50 is on record?
**A.** Its AC50 is 39.8 µM (active).

**Q.** Which AC50 does the source give for `CC(=O)SC[C@@H](Cc1ccccc1)C(=O)NCC(=O)OCc1ccccc1` here?
**A.** Its AC50 is 28.2 µM (active).

**Q.** With `CCCCN(CCCC)CCC(O)c1cc2c(Cl)cc(Cl)cc2c2cc(C(F)(F)F)ccc12` (stereo not given) as the compound, how does the AC50 read?
**A.** The AC50 was 7.94 µM (active).

**Q.** For `Cc1cc(O)c(C(C)C)cc1Cl`, which AC50 is on record?
**A.** Its AC50 is 35.5 µM (active).

**Q.** With `CCCCCCCCCCCCCCCC[N+](C)(C)CCN(Cc1ccc(OC)cc1)c1ncccn1` as the compound, how does the AC50 read?
**A.** Its AC50 is 39.8 µM (active).

**Q.** For `CN(C(=O)CN(CCO)CC(=O)N(C)C(C)(C)Cc1ccccc1)C(C)(C)Cc1ccccc1`, which AC50 is on record?
**A.** The AC50 was 7.94 µM (active).

**Q.** With `CCCC(C(=O)OCCN(CC)CC)(c1ccccc1)c1ccccc1` as the compound, how does the AC50 read?
**A.** Its AC50 is 3.16 µM (active).

**Q.** With `CCN(CC)CCOC(=O)C(c1ccccc1)C1CCCCC1` (stereo not given) as the compound, how does the AC50 read?
**A.** Its AC50 is 2.82 µM (active).

**Q.** Which AC50 does the source give for `O=C1NCCN1CCN1CCC(c2cn(-c3ccc(F)cc3)c3ccc(Cl)cc23)CC1` here?
**A.** Its AC50 is 0.891 µM (active).

**Q.** For `CCCCCCCCCCCCCCCCCCNC(=O)OC1CCN(C(=O)OC[C@H](COC(=O)N(Cc2cccc[n+]2CC)C(=O)c2ccccc2OC)OC)CC1`, which AC50 is on record?
**A.** Its AC50 is 39.8 µM (active).

**Q.** With `C[C@H]1[C@H]2CC[C@H]3[C@@H]4CC=C5C[C@@H](N(C)C)CC[C@]5(C)[C@H]4CC[C@]23CN1C` as the compound, how does the AC50 read?
**A.** The AC50 was 10 µM (active).

**Q.** With `CC(C)COCC(CN(Cc1ccccc1)c1ccccc1)N1CCCC1` (stereo not given) as the compound, how does the AC50 read?
**A.** The AC50 was 2.82 µM (active).

**Q.** Which AC50 does the source give for `Cc1cc(C2CCCCC2)n(O)c(=O)c1` here?
**A.** Its AC50 is 39.8 µM (active).

**Q.** For `O=C(CCN1CCN2CCCC2C1)N1c2ccccc2Sc2ccc(Cl)cc21` (stereo not given), which AC50 is on record?
**A.** Its AC50 is 11.2 µM (active).

**Q.** For `CN(C)c1ccc(C(=C2C=CC(=[N+](C)C)C=C2)c2ccc(N(C)C)cc2)cc1`, which AC50 is on record?
**A.** The AC50 was 5.01 µM (active).

**Q.** Which AC50 does the source give for `OCc1cc(C(O)CNCCCCCCOCCCCc2ccccc2)ccc1O` (stereo not given) here?
**A.** Its AC50 is 7.94 µM (active).

**Q.** With `CC(=O)c1ccc2c(c1)N(CCCN1CCC(CCO)CC1)c1ccccc1S2` as the compound, how does the AC50 read?
**A.** Its AC50 is 3.16 µM (active).

**Q.** With `CCc1cccc(N(C)C(N)=Nc2cccc3ccccc23)c1` as the compound, how does the AC50 read?
**A.** Its AC50 is 20 µM (active).

**Q.** Which AC50 does the source give for `Nc1ccc2cc3ccc(N)cc3nc2c1` here?
**A.** Its AC50 is 39.8 µM (active).

**Q.** For `CN(C)[C@@H]1C(=O)C(C(=O)NCN2CCCC2)=C(O)[C@@]2(O)C(=O)C3=C(O)c4c(O)cccc4[C@@](C)(O)C3C[C@@H]12` (stereo not given in full), which AC50 is on record?
**A.** Its AC50 is 11.2 µM (active).

**Q.** For `CC(C)(C)c1ccc(C(O)CCCN2CCC(C(O)(c3ccccc3)c3ccccc3)CC2)cc1` (stereo not given), which AC50 is on record?
**A.** Its AC50 is 1.41 µM (active).

**Q.** Which AC50 does the source give for `CN(C)CCOc1ccccc1Cc1ccccc1` here?
**A.** Its AC50 is 3.55 µM (active).
